Inconclusive results are not listed. Active and inactive are the calls of the source. The calls were made as follows, unless noted: active = hit-call score of the fitted dose curve at least 0.9, where 1 is the maximum; inactive = score below 0.9.
Tests used:
[1] = CCTE_Shafer_MEA_dev_firing_rate_mean: CCTE's Neural Network Formation Assay for Mean Firing Rate, Shafer Lab (AID 2284031)
How it was run: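 Steps: seed rat cortical cells (1.5 x 10^5/well) with laminin on PEI-coated MEA; dose day 0; record DIV 5/7/9/12, full media and compound exchange after DIV 5 and 9 recordings; compute well-mean firing rate AUC.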

[2] = CCTE_Shafer_MEA_dev_per_burst_spike_percent: CCTE's Neural Network Formation Assay for Percent of Spikes in a Burst, Shafer Lab (AID 2284032)
How it was run: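 Value is trapezoidal AUC over recordings on days 5, 7, 9 and 12 of the well-mean fraction of spikes falling in single-electrode bursts; rat cortical cultures exposed continuously from plating, treatment renewed DIV 5 and 9, fitted downward against DMSO.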

[3] = CCTE_Shafer_MEA_dev_active_electrodes_number: CCTE's Neural Network Formation Assay for Number of Active Electrodes, Shafer Lab (AID 2284040; active = hit-call score of the fitted dose curve at least 0.9, where 1 is the maximum;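 also: potency for loss of active electrodes versus DMSO so lower counts are hits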)
How it was run: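 Counts electrodes per well firing at least 5 spikes/min, recorded on days 5, 7, 9 and 12 in rat cortical cultures dosed continuously from plating (treatment refreshed DIV 5, 9). Value is the area under the curve over recordings, fitted downward relative to DMSO.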

[4] = CCTE_Shafer_MEA_dev_burst_rate: CCTE's Neural Network Formation Assay for Burst Rate, Shafer Lab (AID 2284042)
How it was run: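 Rat primary cortical cultures on PEI/laminin MEA; compound from plating, re-dosed at DIV 5, 9 media change. Single-electrode bursts/recording length, well mean of active electrodes; AUC over DIV 5–12 recordings; loss-of-signal vs DMSO.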

[5] = CCTE_Shafer_MEA_dev_bursting_electrodes_number: CCTE's Neural Network Formation Assay for Number of Bursting Electrodes, Shafer Lab (AID 2284043; active = hit-call score of the fitted dose curve at least 0.9, where 1 is the maximum;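 also: potency is for loss of bursting electrodes relative to DMSO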)
How it was run: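 Number of electrodes reaching ≥1 burst every 2 min was recorded at DIV 5, 7, 9 and 12 and collapsed as trapezoidal area under the curve. Cultures were rat cortical neurons on MEA plates, dosed continuously from plating with medium and treatment refreshed on DIV 5 and 9.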

[6] = CCTE_Shafer_MEA_dev_per_burst_interspike_interval: CCTE's Neural Network Formation Assay for Burst Interspike Interval, Shafer Lab (AID 2284044)
How it was run: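 Spontaneous activity of maturing rat cortical networks is recorded on DIV 5, 7, 9 and 12 under chronic compound exposure beginning at plating. Endpoint: burst interspike interval well-mean, collapsed into trapezoidal AUC and fitted in the negative direction relative to DMSO.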

[7] = CCTE_Shafer_MEA_dev_burst_duration_mean: CCTE's Neural Network Formation Assay for Mean Burst Duration, Shafer Lab (AID 2284045)
How it was run: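 Mean single-electrode burst duration (first to last spike), averaged over bursting electrodes per well, then integrated as area-under-curve across recordings at days 5, 7, 9 and 12. Rat cortical cultures on MEAs, compound present from plating, refreshed at feeds.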

[8] = CCTE_Shafer_MEA_dev_interburst_interval_mean: CCTE's Neural Network Formation Assay for Mean Interburst Interval, Shafer Lab (AID 2284046);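 also: well-mean interburst interval of bursting electrodes as AUC over four recording days; curve fitted for decrease in interburst interval relative to DMSO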
How it was run: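 Rat cortical neurons, 1.5 x 10^5 cells/well, 48-well MEA; compound from day 0 through DIV 12, media and treatment renewed DIV 5/9. Recordings DIV 5, 7, 9, 12; well-mean interburst interval → trapezoidal AUC, loss direction vs DMSO.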

[9] = CCTE_Shafer_MEA_dev_inter_network_spike_interval_mean: CCTE's Neural Network Formation Assay for Mean Inter-network Spike Interval, Shafer Lab (AID 2284047)
How it was run: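 Primary rat cortical neurons on PEI-coated 48-well MEAs (16 electrodes/well) were exposed from plating day 0 to DIV 12, with dosing renewed at DIV 5 and 9. Recordings at DIV 5, 7, 9, 12 were collapsed by trapezoidal AUC, loss-of-signal fit vs DMSO.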

[10] = CCTE_Shafer_MEA_dev_network_spike_peak: CCTE's Neural Network Formation Assay for Mean Number of Electrodes in Network Spike, Shafer Lab (AID 2284049);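 also: fitted for loss of signal meaning fewer electrodes in network spikes than DMSO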
How it was run: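 Rat cortical primary culture, 1.5 x 10^5 cells/well, 48-well MEA (16 electrodes/well). Dosing day 0 through DIV 12, full media/compound exchange DIV 5, 9. AxIS adaptive spike detection; AUC over days 5/7/9/12; loss-of-signal vs DMSO.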

[11] = CCTE_Shafer_MEA_dev_spike_duration_mean: CCTE's Neural Network Formation Assay for Mean Spike Duration, Shafer Lab (AID 2284051);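 also: mean network spike duration pooled as area under curve over DIV 5 to 12 recordings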
How it was run: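 Rat cortical primary cultures, 48-well MEA (16 electrodes/well); compound from plating, renewed DIV 5, 9. Network spike duration (AxIS adaptive detector) recorded DIV 5/7/9/12, combined as trapezoidal AUC; loss direction vs DMSO.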

[12] = CCTE_Shafer_MEA_dev_network_spike_duration_std: CCTE's Neural Network Formation Assay for Standard Deviation of Network Spike Duration, Shafer Lab (AID 2284052);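 also: hits are decreases in network spike duration SD versus DMSO vehicle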
How it was run: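 Rat cortical cultures, 1.5 x 10^5 cells/well, exposed continuously from plating to DIV 12 with media/compound renewal at DIV 5, 9. Spontaneous activity recorded DIV 5/7/9/12, AxIS adaptive spike detector; AUC across days; negative direction vs DMSO.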

[13] = CCTE_Shafer_MEA_dev_per_network_spike_spike_number_mean: CCTE's Neural Network Formation Assay for Mean Number of Spikes in a Network Spike, Shafer Lab (AID 2284053)
How it was run: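 Rat cortical primary cultures on 48-well MEA; compound from day 0, re-dosed with full media change DIV 5, 9. Recorded DIV 5, 7, 9, 12; spikes in 0.05 s window at network-spike peak ÷ total network spikes; AUC; loss vs DMSO.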

[14] = CCTE_Shafer_MEA_dev_per_network_spike_spike_percent: CCTE's Neural Network Formation Assay for Percent of Spikes in a Network Spike, Shafer Lab (AID 2284054)
How it was run: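 Metric: fraction of spikes falling in a 0.05 s window at network-spike peaks. Recordings were made on days 5, 7, 9 and 12 and collapsed by trapezoidal AUC. Cultures were rat cortical neurons on MEA plates, dosed continuously from plating, re-dosed at media changes.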

[15] = CCTE_Shafer_MEA_dev_LDH: CCTE's Lactate Dehydrogenase Assay for Cytotoxicity in the Neural Network Formation Assay, Shafer Lab (AID 2284068; active = hit-call score of the fitted dose curve at least 0.9, where 1 is the maximum;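 also: exposure for twelve days from plating with re-dosing on DIV 5 and 9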)
How it was run: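 Rat cortical primary neurons, MEA culture; dosing day 0–12, full medium plus compound exchange DIV 5, 9. Read-out: LDH enzyme activity, spectrophotometric. DMSO = negative control/baseline; signal loss → cytotoxicity.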

[16] = CCTE_Shafer_MEA_dev_AB: CCTE's Alamar Blue Assay for Cytotoxicity in the Neural Network Formation Assay, Shafer Lab (AID 2284083; active = hit-call score of the fitted dose curve at least 0.9, where 1 is the maximum;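 also: resazurin reduction fluorescence as viability of cultured neurons; twelve days of exposure from plating with re-dosing on DIV 5 and 9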)
How it was run: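 Rat cortical primary cultures, 1.5 x 10^5 cells/well on MEA; continuous compound exposure over 12 days of network development, re-dosed with full medium change DIV 5 and 9. Alamar Blue fluorescence; loss of signal = cytotoxicity vs DMSO baseline.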

[17] = CCTE_Shafer_MEA_dev_mutual_information_norm: CCTE's Neural Network Formation Assay for Mutual Information Normalization, Shafer Lab (AID 2284091)
How it was run: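 Shared information across electrodes, tracked on days 5, 7, 9 and 12 of network development and collapsed as trapezoidal area under the curve. Rat cortical cultures were treated continuously from plating, with treatment renewed at feeds on DIV 5 and 9; DMSO baseline, negative-direction fit.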

[18] = CCTE_Shafer_MEA_dev_correlation_coefficient_mean: CCTE's Neural Network Formation Assay for Mean Correlation Coefficient, Shafer Lab (AID 2284093)
How it was run: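 Rat cortical cultures, 1.5 x 10^5 cells/well, dosed from day 0 for 12 days. Spontaneous spikes recorded DIV 5/7/9/12; electrode-pair correlation coefficients averaged, AUC taken. Fit in loss direction vs DMSO.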

[19] = UKN2_HCS_IMR90_neural_migration: University of Konstanz (UKN) Leist Lab Neural Crest Cell Migration Assay in human induced IMR90 Pluripotent Stem Cells (UKN2) (AID 2284204); conditions: actives raise or lower the signal
How it was run: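 High-content imaging of calcein-AM and Hoechst stained cells quantifies migration into a stopper-defined gap after 24 h compound exposure. Neural crest cells from IMR90 iPSC migrated 24 h in EGF/FGF N2-S medium before dosing; DMSO baseline.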

[20] = IUF_NPC1b_proliferation_BrdU_72hr: Leibniz Research Institute for Environmental Medicine (IUF) 72-hour Neural Progenitor Cell Bromodeoxyuridine (BrdU) Proliferation Assay (NPC1b) (AID 2284207)
How it was run: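 Human fetal cortex-derived (GW 16-19) neural progenitor spheres, 0.25-0.35 mm, one per well in EGF/FGF proliferation medium, exposed to compound for 72 h at 37C, pH 7.2-7.6. BrdU incorporation over the final 16 h read by luminescence ELISA, relative to DMSO.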

[21] = IUF_NPC1a_proliferation_area_72hr: Leibniz Research Institute for Environmental Medicine (IUF) 72-hour Neural Progenitor Cell Proliferation Area Assay (NPC1a) (AID 2284208)
How it was run: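 Measured in 3D suspension: each well held one primary hNPC sphere grown with EGF and FGF at pH 7.2-7.6. Compound stayed on for 72 h, then area was imaged; spheres lacking growth factors defined reduced proliferation.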

[22] = IUF_NPC1_viability_72hr: Viability Assessment at 72 hours in the Leibniz Research Institute for Environmental Medicine (IUF) Neural Progenitor Cell Proliferation Assay (NPC1) (AID 2284209)
How it was run: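 Spheres of primary human neural progenitors were plated singly in proliferation medium and treated for 72 h. Mitochondrial reduction of resazurin was then measured by fluorescence and analysed against DMSO controls.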

[23] = CCTE_Mundy_HCI_Cortical_Synap_Neur_Matur_NeuriteSpotCountPerNeuriteLength: CCTE's Synaptogenesis and Neurite Maturation Assay in rat cortical cells for Neurite Spot Count per Neurite Length, Mundy Lab (AID 2284210)
How it was run: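 Synaptophysin spots per unit neurite length, measured by automated imaging of MAP2/synaptophysin/Hoechst-stained neurons. Cultures from rat cortex received chemical at DIV 7 with media change through DIV 12; glial growth arrested by AraC at DIV 5; DMSO baseline.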

[24] = CCTE_Mundy_HCI_Cortical_Synap_Neur_Matur_BPCount: CCTE's Synaptogenesis and Neurite Maturation Assay in rat cortical cells for Branch Point Count, Mundy Lab (AID 2284211)
How it was run: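 HCI read-out of branch points from MAP2/synaptophysin/Hoechst immunofluorescence; rat cortical cultures, AraC DIV 5, dosing DIV 7, fixed DIV 12; fit in positive direction vs DMSO baseline.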

[25] = CCTE_Mundy_HCI_Cortical_NOG_NeuriteCount: CCTE's Neurite Outgrowth Assay in rat cortical cells for Neurite Count, Mundy Lab (AID 2284212);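 also: cells fixed about two days after chemical exposure began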
How it was run: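 Rat cortical primary cells; compound added 2 h post-plating, 1/10 dilution of working solution. Anti-betaIII-tubulin/AF488 ICC; ArrayScan neurite count vs DMSO.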

Measured: AC50

CCOP(=O)(OCC)SCSC(C)(C)C
active: [3] 16.2 µM | [5] 9.83 µM | [10] 49.5 µM | [15] 49.5 µM | [16] 90.6 µM | [25] 75.4 µM
inactive: all other assays above
